What is called AC50 is the concentration at which the activity in the assay is half-maximal.

Calls of active or inactive are those of the source. The calls were made as follows: active = hit-call score of the fitted dose curve at least 0.9, where 1 is the maximum; inactive = score below 0.9.

Signal transducer and activator of transcription 3 (Homo sapiens), sequence (P40763 whole entry, looked up): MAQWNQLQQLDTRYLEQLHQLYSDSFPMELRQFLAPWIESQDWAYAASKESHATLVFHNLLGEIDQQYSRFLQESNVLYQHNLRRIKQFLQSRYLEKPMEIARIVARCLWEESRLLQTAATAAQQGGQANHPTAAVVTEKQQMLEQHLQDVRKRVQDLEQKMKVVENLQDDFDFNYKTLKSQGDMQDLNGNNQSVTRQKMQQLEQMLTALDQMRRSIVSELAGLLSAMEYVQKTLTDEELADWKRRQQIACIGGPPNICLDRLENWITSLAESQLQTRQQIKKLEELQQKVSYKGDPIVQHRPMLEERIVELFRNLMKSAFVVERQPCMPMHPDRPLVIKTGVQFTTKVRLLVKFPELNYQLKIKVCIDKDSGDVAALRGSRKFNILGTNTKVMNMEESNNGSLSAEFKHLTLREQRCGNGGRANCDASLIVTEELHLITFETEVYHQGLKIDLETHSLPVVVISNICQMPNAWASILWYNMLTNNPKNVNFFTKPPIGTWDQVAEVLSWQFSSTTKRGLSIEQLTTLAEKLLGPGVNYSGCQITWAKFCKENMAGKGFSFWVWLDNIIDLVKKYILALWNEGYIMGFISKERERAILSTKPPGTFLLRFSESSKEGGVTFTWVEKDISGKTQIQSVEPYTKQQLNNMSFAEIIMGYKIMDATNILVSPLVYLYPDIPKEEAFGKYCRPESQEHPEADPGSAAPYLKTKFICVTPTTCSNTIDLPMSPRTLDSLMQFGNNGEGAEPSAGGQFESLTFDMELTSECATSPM

The first experiment deals with Signal transducer and activator of transcription 3 (Homo sapiens) (UniProt P40763). Briefly: ATG_STAT3_CIS: Attagene CIS-FACTORIAL HepG2 Assay for human Signal Transducer and Activator of Transcription 3 (STAT3) (AID 2282963). The following applies: HepG2, Attagene cis-factorial STAT3 reporter transcription; actives raise or lower the signal. Summed up:
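After a 24 h compound incubation, total RNA from MRTU-transfected HepG2 cells was converted to cDNA and reporter sequences PCR-amplified, labelled and profiled by capillary electrophoresis. Gain and loss of signal were referenced to DMSO.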
On to `Cc1c(COC(=O)[C@@H]2[C@H](/C=C(\Cl)C(F)(F)F)C2(C)C)cccc1-c1ccccc1`, for which the call was inactive.

For `Clc1cccc(C(Cl)(Cl)Cl)n1`, the outcome was inactive.

As to `N#Cc1c[nH]cc1-c1cccc2c1OC(F)(F)O2`, the molecule was called inactive.

For the molecule `CCNP(=S)(OC)O/C(C)=C/C(=O)OC(C)C` (stereo not given), the molecule was classed as inactive.

In the case of `CCCN(CC)CC1COC2(CCC(C(C)(C)C)CC2)O1` (stereo not given), the AC50 is 86.3 µM (active).

Turning to `CC(C)Nc1nc(Cl)nc(NC(C)C)n1`, the outcome was inactive.

As for `Cc1ccc(N=CN(C)C=Nc2ccc(C)cc2C)c(C)c1`, the call was inactive.

Regarding `COCC(C)N(C(=O)CCl)c1c(C)csc1C` (stereo not given), the molecule was classed as inactive.

On to `CN/C(=N\[N+](=O)[O-])NCc1cnc(Cl)s1`, for which the call was inactive.

On to `O=P(O)(O)CCCl`, for which the result was inactive.

Take `CCOC(=O)C(C)OC(=O)c1cc(Oc2ccc(C(F)(F)F)cc2Cl)ccc1[N+](=O)[O-]` (stereo not given): the call was inactive.

Turning to `CCOP(=S)(OCC)Oc1nc(Cl)n(C(C)C)n1`, the molecule was called inactive.

Consider `Nc1c(Cl)c(F)nc(OCC(=O)O)c1Cl`, for which the molecule was classed as inactive.

As to `N#CN=C1SCCN1Cc1ccc(Cl)nc1`, the result was inactive.

System in the next experiment: not listed separately
Briefly: ATG_TA_CIS: Attagene CIS-FACTORIAL HepG2 Assay for human TA Basal Promoter (AID 2282964). The following applies: HepG2 Attagene CIS-factorial TA basal promoter reporter; actives raise or lower the signal. Summed up:
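Cis-factorial format in HepG2: reporters report endogenous factors, not chimeric Gal4 fusions. After 24 h treatment, reporter transcripts were measured by RT-PCR-capillary electrophoresis fluorescence, analysed bidirectionally versus DMSO.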
In the case of `Cn1c(-c2ccccc2)cc(-c2ccccc2)[n+]1C`, the molecule was called inactive.

Consider `CC(C)C1(C)N=C(c2ncccc2C(=O)O)NC1=O` (stereo not given), for which the call was inactive.

For the molecule `COc1ccc(-c2ccccc2)cc1NNC(=O)OC(C)C`, the molecule was classed as inactive.

With `CC(C)=CC1C(C(=O)OCc2coc(Cc3ccccc3)c2)C1(C)C` (stereo not given), the call was inactive.

`CCSC(=O)N1CCCCCC1`: the molecule was classed as inactive.

For `COc1cc(Cl)c(OC)cc1Cl`, the result was inactive.

As for `OC(c1ccc(Cl)cc1)(c1ccc(Cl)cc1)C(Cl)(Cl)Cl`, the molecule was classed as inactive.

As for `CCOP(=O)(OCC)Oc1nc(Cl)c(Cl)cc1Cl`, the result was inactive.

Regarding `COC(=O)N(C(=O)N1CO[C@@]2(C(=O)OC)Cc3cc(Cl)ccc3C2=N1)c1ccc(OC(F)(F)F)cc1`, the call was inactive.

Take `Cc1nc(N(C)C)nc(OC(=O)N(C)C)c1C`: the molecule was called inactive.

Take `CC(C)N1C(=O)c2ccccc2NS1(=O)=O`: the molecule was classed as inactive.

Turning to `Nc1c(Cl)c(Cl)nc(C(=O)O)c1Cl`, the call was inactive.

Take `CC1(C)C(C=C(Cl)Cl)C1C(=O)OC(C#N)c1cccc(Oc2ccccc2)c1` (stereo not given): the result was inactive.

Regarding `COC(=O)NS(=O)(=O)c1ccc(N)cc1`, the molecule was called inactive.

`Cc1cc(C)nc(Nc2ccccc2)n1`: the molecule was classed as inactive.

With `CNC(=O)Oc1cccc2ccccc12`, the molecule was called inactive.

For the molecule `O=C(O)c1c(Cl)ccc2cc(Cl)cnc12`, the call was inactive.

With `O=C1C2CC=CCC2C(=O)N1SC(Cl)(Cl)Cl` (stereo not given), the molecule was called inactive.

As for `Cc1cnc(C2=NC(C)(C(C)C)C(=O)N2)c(C(=O)O)c1` (stereo not given), the result was inactive.

As for `CCCCOCN(C(=O)CCl)c1c(CC)cccc1CC`, the result was inactive.

Take `COP(=O)(OC)O/C(C)=C/C(=O)N(C)C`: the molecule was called inactive.

Regarding `CCC(C)n1c(=O)[nH]c(C)c(Br)c1=O` (stereo not given), the molecule was classed as inactive.

As for `Cc1c(COC(=O)[C@@H]2[C@H](/C=C(\Cl)C(F)(F)F)C2(C)C)cccc1-c1ccccc1`, the result was inactive.

As to `Clc1cccc(C(Cl)(Cl)Cl)n1`, the result was inactive.

With `N#Cc1c[nH]cc1-c1cccc2c1OC(F)(F)O2`, the result was inactive.

For the molecule `CCNP(=S)(OC)O/C(C)=C/C(=O)OC(C)C` (stereo not given), the outcome was inactive.

Regarding `CCCN(CC)CC1COC2(CCC(C(C)(C)C)CC2)O1` (stereo not given), the result was inactive.

`CC(C)Nc1nc(Cl)nc(NC(C)C)n1`: the molecule was classed as inactive.

Turning to `Cc1ccc(N=CN(C)C=Nc2ccc(C)cc2C)c(C)c1`, the result was inactive.

On to `COCC(C)N(C(=O)CCl)c1c(C)csc1C` (stereo not given), for which the outcome was inactive.

As for `CN/C(=N\[N+](=O)[O-])NCc1cnc(Cl)s1`, the molecule was called inactive.

On to `O=P(O)(O)CCCl`, for which the molecule was called inactive.

Regarding `CCOC(=O)C(C)OC(=O)c1cc(Oc2ccc(C(F)(F)F)cc2Cl)ccc1[N+](=O)[O-]` (stereo not given), the call was inactive.

`CCOP(=S)(OCC)Oc1nc(Cl)n(C(C)C)n1`: the result was inactive.

For `Nc1c(Cl)c(F)nc(OCC(=O)O)c1Cl`, the call was inactive.

For the molecule `N#CN=C1SCCN1Cc1ccc(Cl)nc1`, the outcome was inactive.
